The source of these data is PubChem BioAssay (NCATS).

Results filed as inconclusive are left out. Values without a mark were called inactive. The source made the active and inactive calls. Calls follow the shape of the dose curve; as a rule, active = well fitted curve in the direction sought with a large enough effect; inconclusive = small, poorly fitted or top-dose-only effect, or another doubt; inactive = no such curve, though single readings can be large; an effect the other way counts as inactive or inconclusive.

The target in experiment [1] is Rap guanine nucleotide exchange factor 3 (Homo sapiens) (UniProt O95398). Kind of experiment: Confirmatory qHTS for antagonist of cAMP-regulated guanine nucleotide exchange factor 3 (EPAC1) (AID 1645880). Also: nearly all actives have a fitted effect of over 55% in size. Also: potency is read from the fitted curve at half-maximal effect. The gist of the method:
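Released BODIPY-GDP fluoresces less than Rap1-bound BODIPY-GDP; the signal is followed at 480/540 nm at 5-min intervals over 30 min, after 5 min at room temperature. Reactions contain 100 nM EPAC1, 250 nM RAP1B-BODIPY-GDP and 50 uM GDP; results are normalized to ATA and DMSO.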
(Quantitative high-throughput screening tests each substance at several concentrations.)

The target is the same in experiment [2]. Kind of experiment: Confirmatory qHTS for agonist of cAMP-regulated guanine nucleotide exchange factor 3 (EPAC1) (AID 1645881). Also: nearly all actives have a fitted effect of over 75% in size. Also: potency is read from the fitted curve at half-maximal effect.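 As to activation: EPAC1 catalysed release of BODIPY-GDP from Rap1B seen as fluorescence loss; 100% = effect of cAMP agonist control.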
Experiment [3] has as its target Rap guanine nucleotide exchange factor 4 (Homo sapiens) (UniProt Q8WZA2). Kind of experiment: Confirmatory qHTS for agonist of cAMP-regulated guanine nucleotide exchange factor 4 (EPAC2) (AID 1645884).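 Also: nucleotide exchange releases bodipy-GDP from Rap1 and this lowers its fluorescence; nearly all actives have a fitted effect of over 65% in size.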 Also: potency is read from the fitted curve at half-maximal effect. As to activation: % is scaled to controls: 0 for no effect and ±100 for the full control effect.
The target is the same in experiment [4]. Kind of experiment: Confirmatory qHTS for antagonist of cAMP-regulated guanine nucleotide exchange factor 4 (EPAC2) (AID 1645885). Also: nearly all actives have a fitted effect of over 25% in size. Also: potency is read from the fitted curve at half-maximal effect. As to activity change, negative = inhibition: % is scaled to controls: 0 for no effect and ±100 for the full control effect.
Experiment [5] deals with Rap guanine nucleotide exchange factor 3 (Homo sapiens) (UniProt O95398). Kind of experiment: Counterscreen qHTS for antagonist of cAMP-regulated guanine nucleotide exchange factor 3 (EPAC1) (AID 1645888). Also: % of control where 0% means no effect. The gist of the method: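 Rap1B-BODIPY-GDP 250 nM + GDP 50 uM; cpds 7-pt, final 9.74 nM–152 uM (activator mode) or from 7.32 nM upwards (inhibitor mode); RT; FI 480/540 nm at 5 and 30 min, then ± cAMP, reread.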
Rap guanine nucleotide exchange factor 3 (Homo sapiens), sequence (O95398 whole entry, looked up): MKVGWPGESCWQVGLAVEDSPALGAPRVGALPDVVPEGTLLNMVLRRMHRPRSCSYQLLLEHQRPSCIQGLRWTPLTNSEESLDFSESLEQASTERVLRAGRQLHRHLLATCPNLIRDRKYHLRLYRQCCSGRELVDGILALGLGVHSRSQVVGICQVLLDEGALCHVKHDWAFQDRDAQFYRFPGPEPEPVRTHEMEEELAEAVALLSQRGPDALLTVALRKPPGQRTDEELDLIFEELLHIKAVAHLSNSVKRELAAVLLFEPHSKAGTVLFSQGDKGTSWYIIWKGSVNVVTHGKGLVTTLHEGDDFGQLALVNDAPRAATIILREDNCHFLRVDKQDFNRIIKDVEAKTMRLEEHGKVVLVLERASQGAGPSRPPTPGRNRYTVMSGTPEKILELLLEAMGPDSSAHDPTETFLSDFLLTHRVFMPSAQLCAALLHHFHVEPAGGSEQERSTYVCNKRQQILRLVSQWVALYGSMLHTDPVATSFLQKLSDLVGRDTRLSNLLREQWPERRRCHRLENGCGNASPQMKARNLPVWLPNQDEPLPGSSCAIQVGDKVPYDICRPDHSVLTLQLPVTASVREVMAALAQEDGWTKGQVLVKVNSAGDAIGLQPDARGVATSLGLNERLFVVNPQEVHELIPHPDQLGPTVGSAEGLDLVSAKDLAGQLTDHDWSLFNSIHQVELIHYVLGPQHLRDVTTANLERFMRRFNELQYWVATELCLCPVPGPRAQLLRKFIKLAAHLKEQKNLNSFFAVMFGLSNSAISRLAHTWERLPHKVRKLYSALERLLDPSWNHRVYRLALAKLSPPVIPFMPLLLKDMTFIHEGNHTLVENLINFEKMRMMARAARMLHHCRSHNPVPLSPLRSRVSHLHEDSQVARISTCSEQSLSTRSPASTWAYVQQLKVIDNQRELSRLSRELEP

Rap guanine nucleotide exchange factor 4 (Homo sapiens), sequence (Q8WZA2 whole entry, looked up): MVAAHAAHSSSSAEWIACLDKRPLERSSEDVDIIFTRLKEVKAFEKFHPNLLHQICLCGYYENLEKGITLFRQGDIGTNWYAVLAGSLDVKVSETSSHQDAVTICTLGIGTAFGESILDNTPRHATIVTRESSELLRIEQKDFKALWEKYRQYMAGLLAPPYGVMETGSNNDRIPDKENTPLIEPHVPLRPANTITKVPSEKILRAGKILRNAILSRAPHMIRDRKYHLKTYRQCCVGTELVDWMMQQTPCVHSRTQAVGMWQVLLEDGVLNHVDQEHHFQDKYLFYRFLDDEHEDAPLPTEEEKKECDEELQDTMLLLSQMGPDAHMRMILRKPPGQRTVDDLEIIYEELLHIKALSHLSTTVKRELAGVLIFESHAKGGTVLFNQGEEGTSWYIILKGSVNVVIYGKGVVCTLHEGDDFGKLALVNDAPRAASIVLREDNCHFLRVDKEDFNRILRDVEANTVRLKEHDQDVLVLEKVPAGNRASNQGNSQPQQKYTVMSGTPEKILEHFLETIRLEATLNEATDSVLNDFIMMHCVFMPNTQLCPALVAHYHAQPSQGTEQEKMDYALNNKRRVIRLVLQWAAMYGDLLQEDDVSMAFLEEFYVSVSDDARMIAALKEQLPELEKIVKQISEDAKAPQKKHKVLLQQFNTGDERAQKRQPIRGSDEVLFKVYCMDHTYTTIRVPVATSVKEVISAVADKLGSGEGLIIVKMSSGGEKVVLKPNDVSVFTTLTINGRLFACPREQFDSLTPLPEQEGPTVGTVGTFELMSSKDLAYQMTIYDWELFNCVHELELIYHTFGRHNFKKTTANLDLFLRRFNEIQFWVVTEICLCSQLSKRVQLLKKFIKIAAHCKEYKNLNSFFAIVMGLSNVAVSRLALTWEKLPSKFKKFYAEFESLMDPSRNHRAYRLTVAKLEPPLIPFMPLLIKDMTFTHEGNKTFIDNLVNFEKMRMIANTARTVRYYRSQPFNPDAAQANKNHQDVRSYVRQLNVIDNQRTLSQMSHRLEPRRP

`CC1(C)CC(=O)C=C(c2ccc(F)cc2OCc2ccccc2)C1`: the Potency entry in experiment [1], in experiment [2], in experiment [3], in experiment [4] and in experiment [5] was “inactive” in each case.

`COCCN(CCOC)Cc1cc(=O)oc2cc(C)c(C)cc12`: the Potency entry in experiment [1], in experiment [2] and in experiment [4] was “inactive” in each case. Besides, in experiment [3], the activation was 2.1% [at 17.1 µM, percent relative to cAMP agonist control]. In addition, in experiment [5], the activity change, negative = inhibition was -13% [at 30.8 µM].

As for `Cc1cc(C)c(OCC(=O)Nc2ccccc2N2CCCCC2)c(C)c1`, the Potency entry in experiment [1], in experiment [2], in experiment [3], in experiment [4] and in experiment [5] was “inactive” throughout.

Regarding `COc1cc(NS(=O)(=O)c2ccc(NC(=O)/C(=C/c3ccccc3Cl)NC(=O)c3ccccc3)cc2)nc(OC)n1`, the Potency in experiment [1] is 84.9 µM (active). Further, the Potency entry in experiment [2], in experiment [3], in experiment [4] and in experiment [5] was “inactive” each time.

For `COc1ccc(CN2C(=O)CN(S(C)(=O)=O)CC2(C)C(=O)Nc2c(C)cccc2C)cc1OC` (stereo not given), the Potency result in experiment [1], in experiment [2] and in experiment [4] was “inactive” in each case. Moreover, the activation in experiment [3] is 5.79% [at 17.1 µM, percent relative to cAMP agonist control]. For the same compound, in experiment [5], the activity change, negative = inhibition was -5.99% [at 30.8 µM].

On to `COc1cccc(/C(=N/O)C2CC2c2ccc(Cl)cc2)c1` (stereo not given), for which the Potency entry in experiment [1], in experiment [2] and in experiment [4] was “inactive” throughout. Besides, the activation in experiment [3] was 1.73% [at 17.1 µM, percent relative to cAMP agonist control]. For the same compound, in experiment [5], the activity change, negative = inhibition was -11.7% [at 30.8 µM].

Consider `CCCCN(CCCC)S(=O)(=O)c1ccc(C(=O)Nc2sc3c(c2C(N)=O)CCN(CC)C3)cc1`, for which the Potency entry in experiment [1], in experiment [2], in experiment [3], in experiment [4] and in experiment [5] was “inactive” throughout.

Regarding `O=c1[nH]c([N+](=O)[O-])nn1C(c1ccccc1)c1ccccc1`, the Potency result in experiment [1], in experiment [2], in experiment [3] and in experiment [5] was “inactive” each time. Moreover, the Potency in experiment [4] was 26.9 µM (active).

For `COC(=O)[C@@H]1C[C@@H](c2ccccc2)[C@H](C)C1(C)C`, the Potency entry in experiment [1], in experiment [2], in experiment [3], in experiment [4] and in experiment [5] was “inactive” throughout.

On to `CC1(C(=O)NS(=O)(=O)c2cccs2)CCN1C(=O)C1(c2ccc(Cl)cc2)CCC1` (stereo not given), for which the Potency in experiment [1] was 15.8 µM (active). In addition, the Potency result in experiment [2] and in experiment [4] was “inactive” in each case. The activation in experiment [3] was 1.54% [at 17.1 µM, percent relative to cAMP agonist control]. In addition, the activity change, negative = inhibition in experiment [5] was -14.6% [at 30.8 µM].

In the case of `CCc1ccc(S(=O)(=O)/N=C2\C=C(Nc3cccc(C(=O)O)c3)C(=O)c3ccccc32)cc1`, the Potency is 37.9 µM (active) in experiment [1] and 0.379 µM (active) in experiment [4]. Moreover, the Potency result in experiment [2], in experiment [3] and in experiment [5] was “inactive” in each case.

Regarding `CC(C)c1ccc(NC(=O)c2ccc(Cn3nc(N4CCN(c5ccccc5)CC4)ccc3=O)o2)cc1`, the Potency in experiment [1] is 84.9 µM (active). Further, the Potency result in experiment [2], in experiment [3], in experiment [4] and in experiment [5] was “inactive” each time.

As for `CCc1nn2c(-c3ccccc3OC)ccnc2c1-c1ccccc1`, the Potency result in experiment [1], in experiment [2], in experiment [3] and in experiment [5] was “inactive” throughout. Moreover, in experiment [4], the outcome is “inactive [at 12.7 µM]”.

Take `N#C/C(=C/c1ccc(N2CCOCC2)o1)C(=O)Nc1ccccc1`: the Potency entry in experiment [1] and in experiment [5] was “inactive” throughout. For the same compound, the Potency in experiment [2] is 112 µM (active); in experiment [3], 100 µM (active); in experiment [4], 75.7 µM (active).

Regarding `Cc1nnc(SCc2cccc3ccccc23)s1`, the Potency entry in experiment [1], in experiment [2], in experiment [3], in experiment [4] and in experiment [5] was “inactive” throughout.

Consider `COc1cccc(NC(=O)CCNC(=O)Cn2ccc3ccccc3c2=O)c1`, for which the Potency result in experiment [1], in experiment [2], in experiment [3], in experiment [4] and in experiment [5] was “inactive” throughout.

`OC1(c2ccccc2)CC(c2ccccc2)c2ccccc2O1` (stereo not given): the Potency result in experiment [1], in experiment [2] and in experiment [4] was “inactive” each time. Further, the activation in experiment [3] is 1.28% [at 17.1 µM, percent relative to cAMP agonist control]. In addition, the activity change, negative = inhibition in experiment [5] is -2.96% [at 30.8 µM].

As for `CCCOc1cccc(C2C(C(=O)c3cccs3)=C(O)C(=O)N2Cc2cccnc2)c1` (stereo not given), the Potency entry in experiment [1], in experiment [2] and in experiment [4] was “inactive” each time. Besides, the activation in experiment [3] is 2.94% [at 17.1 µM, percent relative to cAMP agonist control]. Also, the activity change, negative = inhibition in experiment [5] was -13.9% [at 30.8 µM].

Turning to `CC(=O)NC(c1ccccc1)c1cc(Cl)c2cccnc2c1O` (stereo not given), the Potency result in experiment [1], in experiment [2], in experiment [3], in experiment [4] and in experiment [5] was “inactive” throughout.

`O=C(c1ccco1)N(Cc1ccc([N+](=O)[O-])cc1)c1ccc(Br)cc1`: the Potency entry in experiment [1], in experiment [2] and in experiment [4] was “inactive” throughout. For the same compound, the activation in experiment [3] was -0.906% [at 17.1 µM, percent relative to cAMP agonist control]. Besides, in experiment [5], the activity change, negative = inhibition is 10.5% [at 30.8 µM].

Consider `CC1Cc2nc(SCC(=O)OCc3ccccc3)n(C)c(=O)c2S1` (stereo not given), for which the Potency entry in experiment [1], in experiment [2] and in experiment [4] was “inactive” each time. The activation in experiment [3] was 3.71% [at 17.1 µM, percent relative to cAMP agonist control]. For the same compound, the activity change, negative = inhibition in experiment [5] is 9.81% [at 30.8 µM].

As for `CSCc1cc(N(C)c2ccccc2)nc(-c2ccccc2)n1`, the Potency entry in experiment [1], in experiment [2], in experiment [3] and in experiment [5] was “inactive” each time. In experiment [4], the Potency is 6.01 µM (active).

Take `O=C(OCC(=O)N1CCN(S(=O)(=O)c2ccc(Cl)cc2)CC1)c1cccc(OC(F)F)c1`: the Potency entry in experiment [1], in experiment [2] and in experiment [4] was “inactive” each time. In addition, in experiment [3], the activation was 0.331% [at 17.1 µM, percent relative to cAMP agonist control]. Besides, in experiment [5], the activity change, negative = inhibition was -17.2% [at 30.8 µM].

`NS(=O)(=O)c1cc(C(=O)NC2CCSc3ccccc32)ccc1Cl` (stereo not given): the Potency is 13.5 µM (active) in experiment [1] and 30.1 µM (active) in experiment [4]. In addition, the Potency result in experiment [2], in experiment [3] and in experiment [5] was “inactive” throughout.

On to `CCOC(=O)c1sc2nc(-c3ccco3)c3c(c2c1N)CC(C)(C)OC3`, for which the Potency in experiment [1] was 44.7 µM (active). Moreover, the Potency entry in experiment [2] and in experiment [4] was “inactive” throughout. Further, in experiment [3], the activation was 7.15% [at 17.1 µM, percent relative to cAMP agonist control]. Besides, the activity change, negative = inhibition in experiment [5] was -5.49% [at 30.8 µM].
